# HT1080NT lethal: kills 2HG-producing HT-1080-NT fibrosarcoma cells. Potency, µM (doses to about 46.1 µM), inactives show at the top dose activity, negative = less viability, most hits filed as cytotoxic. HT-1080-NT fibrosarcoma viability, CellTiter-Glo ATP luminescence, 48 h. 360,000 compounds, 1.6% hits. AID 686970;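 further: NT is the 2HG producing partner of a matched IDH1 knockdown line; potency means the concentration at half of the fitted maximal effect; 0% = DMSO-treated cells and -100% = media-only wells without cells; nearly all actives have a fitted effect of over 55% in size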
#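 Fibrosarcoma NT cells, 750 per well in 5% FBS RPMI, were exposed to compound for 48 hours. Viability: CellTiter-Glo luminescence.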
# 12-LOX inh: inhibitors of human 12S-lipoxygenase ALOX12 | P18054 | purified 12hLO, xylenol orange hydroperoxide absorbance | Potency, µM (series often up to 108 µM), for inactives: at the top dose activity change, negative = inhibition, actives largely listed as inhibitors | 580,000 compounds, 1.1% hits | AID 1671190; further: potency means the concentration at half of the fitted maximal effect
# Target sequence (P18054 whole entry, looked up): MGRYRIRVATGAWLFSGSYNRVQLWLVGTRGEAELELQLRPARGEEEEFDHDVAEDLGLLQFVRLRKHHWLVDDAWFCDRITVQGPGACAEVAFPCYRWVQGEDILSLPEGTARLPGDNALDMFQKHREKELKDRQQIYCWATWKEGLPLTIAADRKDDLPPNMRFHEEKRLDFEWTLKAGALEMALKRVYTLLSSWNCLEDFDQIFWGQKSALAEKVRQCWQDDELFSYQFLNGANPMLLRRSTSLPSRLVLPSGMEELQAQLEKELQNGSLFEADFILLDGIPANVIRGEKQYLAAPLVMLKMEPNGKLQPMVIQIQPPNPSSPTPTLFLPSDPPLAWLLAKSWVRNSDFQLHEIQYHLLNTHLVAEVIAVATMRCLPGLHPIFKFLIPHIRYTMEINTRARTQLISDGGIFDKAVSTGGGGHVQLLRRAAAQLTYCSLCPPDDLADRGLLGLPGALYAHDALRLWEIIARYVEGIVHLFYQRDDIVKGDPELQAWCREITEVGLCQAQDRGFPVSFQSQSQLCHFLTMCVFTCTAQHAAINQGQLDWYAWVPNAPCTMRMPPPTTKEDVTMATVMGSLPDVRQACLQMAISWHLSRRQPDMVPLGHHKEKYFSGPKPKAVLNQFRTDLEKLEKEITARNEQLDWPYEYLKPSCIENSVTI
#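 Hydroperoxide product was detected by ferrous iron/xylenol orange as the 573 to 405 nm absorbance ratio. Arachidonic acid at 40 uM (final) was turned over for 30 min at room temperature by 150 nM human 12hLO, pH 7.0 Hepes buffer, after 15 min compound preincubation.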
# HT1080 IDH1KD tx: kills HT-1080 cells with IDH1 knockdown. HT-1080 IDH1 knockdown viability, ATP luminescence, 48 h. 360,000 compounds, 2% hits. Potency, µM (titrated, usually from 46.1 µM), for inactives: at the highest dose activity, negative = toxicity, usual class: cytotoxic. AID 686971;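 further: potency means the concentration at half of the fitted maximal effect; 0% = DMSO wells and -100% = cell-free medium wells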
#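 Assay cells: HT-1080 with IDH1 knockdown, 750 per well, RPMI/5% FBS. Exposure: 48 h at 37 °C following 2 h pre-incubation. Read: CellTiter-Glo luminescence; fitted concentration-response, curve class assigned.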
# DT40 TDP1 no CPT: qHTS for Inhibitors of human tyrosyl-DNA phosphodiesterase 1 (TDP1): qHTS in cells in absence of CPT. DT40 Tdp1-/- hTDP1 cells, no CPT, ATP luminescence, 48 h. Potency, µM (series often up to 46.2 µM), without a hit: top-dose activity change, negative = growth inhibition, most hits filed as inhibitors. 420,000 compounds, 15% hits; further: potency means the concentration at half of the fitted maximal effect; nearly all actives have a fitted effect of over 55% in size
#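 Luminescent ATP content (CellTiter-Glo) served as the growth readout. Knockout chicken DT40 cells expressing human TDP1 were exposed to compounds without camptothecin for a minimum 48 hr at 37 °C.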
# IL-1B inflam inh: inflammasome signaling inhibition, IL-1 beta readout | 360,000 compounds, 4.7% hits | AID 743279 | activity change, % at 57.5 µM | THP-1 LPS/ATP IL-1B secretion, AlphaLISA, 16 h; active compounds read low; in the data active means activity change below about -50%; inconclusive means mostly about -30% to -49%
#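 THP-1 cells pretreated 1 hr with compounds (up to 57.5 uM final), then stimulated with LPS (250 ng/mL final) plus ATP (1.25 mM final); secreted IL-1B measured by AlphaLISA after 16 hr, decreased signal indicating inhibition.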
# DT40 TDP1 CPT: DT40-hTDP1 cell growth loss with CPT. Potency, µM (series often up to 46.2 µM), inactives show top-dose activity change, negative = growth inhibition, hits mostly inhibitors. chicken DT40 Tdp1-/-;hTDP1 cells + 20 nM CPT, ATP luminescence, 48 h. 420,000 compounds, 12% hits. AID 686979; further: potency means the concentration at half of the fitted maximal effect; nearly all actives have a fitted effect of over 55% in size
#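 Cell growth measured by CellTiter-Glo luminescence after a minimum 48 h, 37 C compound exposure with 20 nM CPT in Tdp1-knockout DT40 cells stably expressing hTDP1, seeded 400/well; qHTS titration format.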
# The depositor's hits bear a star; i = inactive; ? = inconclusive; · = no result given; [ ] = remark or other dose. Many of the other results were omitted from the sample, so hits are more common in it than they were. Unless noted, the call rests on the fitted dose curve; in most records, active means well fitted curve in the direction sought with a large enough effect; inconclusive means small, poorly fitted or top-dose-only effect, or another doubt; inactive means no such curve, though single readings can be large; an effect the other way counts as inactive or inconclusive. Unless noted, on the % scale 0 is the no-effect control and ±100 the full control effect.
SMILES,HT1080NT lethal,12-LOX inh,HT1080 IDH1KD tx,DT40 TDP1 no CPT,IL-1B inflam inh,DT40 TDP1 CPT
COC(=O)c1ccccc1Oc1nc(Cl)cc(OC)n1,8%,-6%,1%,26µM*,19,18µM*
CCCCCn1c(CN2CCN(c3cccc(Cl)c3)CC2)nc2c1c(=O)n(C)c(=O)n2C,9%,-9%,2%,21µM*,-18,16µM*
CC(C)COc1ccc(C(=O)N2CCCCC2CCN2CCCCCC2)cc1 (centres undefined),·,7.1µM*,·,·,·,·
O=C(c1csnn1)N1CCC2(CCCN(C(c3ccccc3)c3ccccc3)C2)CC1,·,12%[57.4 µM],·,?,·,18µM*
COCCCn1c(C)cnc1C1CCN(S(=O)(=O)Cc2ccccc2)C1 (centres undefined),·,17%,·,·,·,·
CC1CCCC/C1=N\NC(=S)Nc1cccnc1 (centres undefined),26%,-28%,7%,0%,10,-7%
COc1ccc(-n2c(C)cc(C(=O)Cn3nc(C(=O)O)c4ccccc4c3=O)c2C)cc1,-10%,?,-16%,16µM*,0,?
Cc1ccc(CNC(=O)C2CC(c3ccc(C(F)(F)F)cc3)=NO2)o1 (centres undefined),10%,-8%,3%,7.3µM*,-3,12µM*
Cc1ccc(NC(=O)CC2Oc3ccc(C)cc3NC2=O)c(C)c1 (centres undefined),1%,-15%,-13%,21µM*,9,?
Cn1c(=O)[nH]c(=O)c2c1nc(SCC(N)=O)n2Cc1ccccc1Cl,·,-52%,·,·,·,·
O=C(CSc1nnc(-c2ccc3c(c2)OCO3)n1-c1ccccc1)c1ccccc1,15%,-17%,23%,23µM*,7,16µM*
CC(C)N(Cc1ccccc1)C(=O)c1cc2ccc3cccnc3c2[nH]1,·,11%,·,18µM*,·,16µM*
Cc1[nH]c2ccccc2c1C(c1ccccn1)N1CCC(C(N)=O)CC1 (centres undefined),-4%,?,-17%,18µM*,-17,21µM*
CC(C)(C)OC(=O)NC(CN)c1ccccc1Cl (centres undefined),·,20%[12.5 µM],·,·,·,·
O=C(Nc1cc(Cl)ccc1-n1cncn1)c1cc(S(=O)(=O)N2CCOCC2)ccc1F,0%,497%,-1%,-5%,-7,-28%
O=C(CSc1nc2ccccc2c(=O)[nH]1)Nc1ccc(S(=O)(=O)N2CCCC2)cc1,?,-20%,?,?,38,16µM*
OC(c1cc(Cl)cc(Cl)c1)c1ncc(-c2ccccc2F)[nH]1 (centres undefined),?,-7%,?,?,3,?
Cc1cc(NCc2ccccc2)n2ncc(-c3ccccc3)c2n1,-22%,2%,-26%,?,-29,-2%
CCOc1ccccc1NC(=O)CCCc1nc(-c2ccccc2Cl)no1,·,-9%,·,?,·,13µM*
CCOC(=O)CSc1nc2c(c(=O)[nH]c(=O)n2C)n1CCC(C)C,·,23%,·,·,·,·
COC(=O)c1sc(=S)n(-c2cc(F)ccc2F)c1N,-18%,?,-17%,?,-7,15µM*
O=C1OC(c2ccccc2)(c2cc(Br)c(O)c(Br)c2)c2ccccc21 (centres undefined),-8%,?,0%,?,-9,-18%
CCOc1cc(CNC(=O)c2ncoc2-c2ccc(C)s2)cc(OCC)c1OCC,·,-26%,·,·,·,·
COc1ccc2c(C)c(CC(=O)NCCN3CCOCC3)c(=O)oc2c1OC,·,-48%,·,·,·,·
CC(C)(C)n1nnnc1C(c1cccnc1)N1CCN(c2ccccc2)CC1 (centres undefined),6%,0%,10%,?,-2,-11%
SMILES,HT1080NT lethal,12-LOX inh,HT1080 IDH1KD tx,DT40 TDP1 no CPT,IL-1B inflam inh,DT40 TDP1 CPT
Cc1ccc([C@H]2C[C@@H](n3cc(C4CC4)nn3)[C@H](O)CN2C(=O)c2cccs2)cc1,10%,20%,3%,-17%,4,0%
Cc1ccccc1OCC(O)CN1CCN(CCN2C(=O)c3cccc4cccc(c34)C2=O)CC1 (centres undefined),3%,-20%,5%,?,-87*,?
O=C(NC1CCCCCC1)c1cccc(Oc2ccccc2)c1,·,3%,·,·,·,·
Fc1cccc(/C=C/c2nc3cc(-c4ccccc4)ccc3o2)c1,·,17%,·,·,·,·
C/C=C/Cn1c(SCc2ccccc2)nc2c1c(=O)[nH]c(=O)n2C,-16%,0%,-11%,?,1,21µM*
COc1cccc(NC(=O)CC2Nc3ccccc3NC2=O)c1 (centres undefined),·,16µM*,·,·,·,·
O=C1Nc2ccccc2/C1=C/C(=O)c1cccs1,?,?,?,8.2µM*,-119*,6.5µM*
COc1ccc(CCNC(=O)c2ccc(CS(=O)(=O)Cc3cccc(C)c3)o2)cc1OC,3%,-1%,-10%,12µM*,-10,21µM*
CCOC(=O)c1cc(-c2ccccc2)n(CC(=O)NCc2ccc(C)cc2)c1C,·,-14%,·,8.2µM*,·,?
CN(C)Cc1cc(OCc2ccccc2)cc(CN(C)C)c1O,-2%,?,-1%,5%,?,5%
Cc1c(C(=O)Nc2nnc(C(C)C)s2)nnn1-c1ccccc1,·,-13%,·,·,·,·
COc1ccc(-n2nnnc2C(C)(C)Nc2ccc(C)cc2)cc1,·,-6%,·,·,·,·
COCCNC(=O)Cc1cccn1-c1ccc(F)cc1,·,0%,·,·,·,·
COc1ccc(OC)c(NC(=O)CSc2c3c(nc4ccccc24)CCCC3)c1,·,?,·,7.3µM*,·,?
COc1ccc(Oc2c(C)oc3cc(OC(=O)c4ccco4)ccc3c2=O)cc1,·,7%,·,·,·,·
Cc1ccc(-c2cc(C(=O)N/N=C\c3cnn(C)c3C)c3ccccc3n2)cc1C,-22%,-20%,-25%,10µM*,-10,12µM*
COc1ccc(NC(=O)CSC2=Nc3ccccc3C3=NC(CC(=O)NCc4ccc5c(c4)OCO5)C(=O)N23)cc1 (centres undefined),·,?,·,-8%,·,-23%
CCc1ccc(-c2cc(C(=O)NCCc3ccccc3)c3ccccc3n2)cc1,·,17%,·,·,·,·
COc1ccccc1Sc1nc(-c2ccccn2)ncc1OC,-9%,?,?,2.9µM*,141,10µM*
O=C(Nc1ccc2oc(-c3ccncc3)nc2c1)c1ccc2ccccc2c1,·,-25%,·,·,·,·
CCCCC(CC)CN1CN(CC(CC)CCCC)CC(C)(N)C1 (centres undefined),-2%,0%,5%,0.23µM*,-20,0.16µM*
Cc1sc(-n2cnnn2)c(C(=O)Nc2ccc3c(c2)OCCO3)c1C,·,1%,·,·,·,·

# High-throughput results (PubChem)
